From PubChem BioAssay AID864 (The Scripps Research Institute Molecular Screening Center, 2007)
This is one part of the list. Values without a mark were called inactive. Rule as the data show it: active = activation above about 8.4%; inactive = the rest.

Target: Galanin receptor type 2 (Homo sapiens) (UniProt O43603)
Assay: GALR2 agonists, retest of hits, confirmation, cell-based (AID 864);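 also: 0% = buffer-only vehicle wells and 100% = full reference agonist response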
Settings: GALR2-expressing cells, agonist activation; at 5.6 µM; active compounds read high

Galanin receptor type 2 (Homo sapiens), sequence (O43603 whole entry, looked up): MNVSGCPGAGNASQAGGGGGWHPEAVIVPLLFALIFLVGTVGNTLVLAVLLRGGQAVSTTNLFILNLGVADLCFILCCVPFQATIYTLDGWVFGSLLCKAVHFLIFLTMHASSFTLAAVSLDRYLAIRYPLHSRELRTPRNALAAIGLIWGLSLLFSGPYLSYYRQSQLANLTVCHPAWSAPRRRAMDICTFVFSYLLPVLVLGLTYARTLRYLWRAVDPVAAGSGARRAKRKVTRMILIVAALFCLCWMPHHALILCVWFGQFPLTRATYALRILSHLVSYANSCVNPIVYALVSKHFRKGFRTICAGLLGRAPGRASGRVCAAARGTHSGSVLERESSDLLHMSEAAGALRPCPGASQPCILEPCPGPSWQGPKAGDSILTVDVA

Q: With Cc1cccc(N2C(=O)NC(=O)/C(=C\c3cnn(-c4ccccc4)c3)C2=O)c1 as the molecule, how does the activation read?
A: -0.18%
